Bfl-1 A1 inh: caspase 3/7 activation in MEF A1-2A-BIM cells, primary screen, A1 inhibitor project, cell-based, luminescence, HTS. Caspase-Glo 3/7 luminescence, 3 h; percent of clofoctol response, vehicle zero. caspase activation, % (no concentration beside the values). actives 0.066% (n = 330,000);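 active = over half of replicate activation scores above 10%, or exactly half above 10 with the replicate mean above 10; inconclusive = replicate mean below 10 yet half the replicates above 10; inactive = over half of replicates below 10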
Beta cell apopt: inhibitors of cytokine-induced beta cell apoptosis, primary screen, luminescence. actives 0.8% (n = 300,000). protection from apoptosis, % (concentration not given with the values). INS-1E cytokine-induced death, ATP luminescence, 48 h; percent of positive-control rescue, neutral wells zero;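 active = Every replicate reaches about 75%, or at least half do and their mean reaches it too, limit read from the data; inconclusive = At least half of replicates reach the limit but their mean does not; inactive = Under half of replicates reach the limit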;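 also: 0% = cytokine-treated negative control wells and 100% = positive control rescue; higher means more ATP so stronger rescue from cytokine killing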
CSC inhib: cancer stem cell viability inhibitors, primary screen, luminescence. cancer stem cell-like cells viability. inhibition, % at 7.5 µM. actives 1.1% (n = 300,000); in the data active = inhibition above about 75%; inconclusive = no clear call, values can overlap the other calls; tested in HMLE shEcad cells
Mdm2-MdmX inh: inhibitors of human Mdm2-MdmX association, primary screen, cell-based, luminescence, split luciferase, SaOS-2, uHTS; Protein Mdm4 (Homo sapiens) + E3 ubiquitin-protein ligase Mdm2 (Homo sapiens), …; SaOS-2 split-luciferase Mdm2/MdmX complementation; inhibition, % at 8 µM; actives 3% (n = 330,000);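 active = inhibition of at least 50% at 8 µM in the primary screen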
aSyn 5UTR inh: MLPCN primary screen, SNCA 5' untranslated region; AID 1813, 2009; alpha-synuclein 5'UTR reporter, inhibitor activity; inhibition, % (tested at 7.5 µM); actives 0.82% (n = 300,000); in the data active = inhibition above about 60%; inconclusive = no clear call, values can overlap the other calls;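 also: H4 neuroglioblastoma cells stably carrying SNCA 5'UTR luciferase fusion; 0% = DMSO wells and 100% = positive control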
Mdm2 MdmX conf: Mdm2-MdmX complex disruptors, retested hits, confirmation, luminescence, single concentration. shares compounds with Mdm2-MdmX inh. Mdm2-MdmX binding, luminescent assay. inhibition, % at 8 µM. actives 55% (n = 10,000). AID 489028, 2010; in the data active = inhibition above about 40%
Full FLuc ctr: full-length luciferase signal inhibition, confirmation, counter-screen for Mdm2/MdmX interaction inhibitor project, cell-based, single concentration, SaOS-2; shares compounds with Mdm2-MdmX inh; SaOS-2 full-length luciferase counterscreen, luminescence; inhibition, % at 8 µM; actives 77% (n = 6,200);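 active = mean inhibition at 8 µM reaching about 37%, which flags the compound as non-specific, limit read from the data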;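 also: p53-null SaOS-2 cells with luciferase driven by a doxycycline-inducible promoter; compound on cells about two nights before reading with doxycycline added after day one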
* = called active by the depositor; ? = inconclusive; / = not tested or not shown. Most compounds without a hit are left out; they make up all but 4.1% or so of the library.

SMILES	Bfl-1 A1 inh	Beta cell apopt	CSC inhib	Mdm2-MdmX inh	aSyn 5UTR inh	Mdm2 MdmX conf	Full FLuc ctr
Nc1nonc1-c1nc2ccccc2n1Cc1ccc(F)cc1Cl	0.5	-30.4	5.4	62.1*	-23.9	49.5*	82.7*
COc1ccc(COc2cc(-c3cccc(OC)c3)nc3ccc(NC(=O)c4ccccc4)cc23)cc1	0.5	7.0	45.3	21.2	-1.2	/	/
Cc1ccc(NC(=O)c2cc(S(=O)(=O)N3CCc4ccccc43)cn2C)cc1C	-0.3	-2.2	32.8	54.8*	27.5	21.8	/
COc1cc(C2Nc3ccc4ccccc4c3C3=C2C(=O)CC(C)(C)C3)ccc1OC(C)C(=O)O (stereo not given)	0.6	-3.1	-12.2	19.3	-0.9	/	/
Cc1occc1C(=O)/C(C#N)=C/c1ccc(O)c(Br)c1	-7.3	-6.1	8.3	-0.3	-5.7	/	/
Cc1ccc(C(NC(=O)NC(C)c2ccccc2)C(Cl)(Cl)Cl)cc1F (stereo not given)	-0.2	16.7	-1.1	54.7*	46.7	58.0*	39.9*
Cc1ccnc(NC(=O)c2cc3c(=O)oc4ccc(C)cc4c3s2)c1	3.0	32.1	-1.7	70.3*	-43.1	38.1	73.7*
COc1ccc(COc2cc(-c3cccc(OC)c3)nc3ccc(NC(=O)c4cccnc4)cc23)cc1	-0.3	12.3	38.0	63.3*	-9.1	55.1*	69.3*
FC(F)(F)c1nc2ccccc2n2c(-c3ccc(Cl)cc3)nnc12	-0.2	100.6*	/	95.8*	107.9*	96.3*	41.0*
CCOc1ccc(CNC(=O)CCC(=O)N2Cc3ccccc3Oc3ncccc32)cc1	-0.2	-12.7	-11.3	2.9	25.3	/	/
CC(C)(C)[C@H]1CCC(=O)N([C@H](CSc2ccc(Br)cc2)Cc2ccccc2)CC1	0.6	5.2	1.8	38.4	/	/	/
O=S(=O)(c1cccc(NC(=S)N2CCN(c3cccc(Cl)c3)CC2)c1)C(F)F	-0.1	-1.6	16.4	52.0*	18.0	14.7	/
Cc1cc(S(=O)(=O)N2CCCCC2CCNC(=O)C(=O)NC2CC2)ccc1F (stereo not given)	-0.1	/	-20.9	-3.4	3.0	/	/
NS(=O)(=O)c1ccc(CCNC(=O)c2cc(-c3ccccn3)nc3ccc(Br)cc23)cc1	-0.3	16.3	9.4	76.9*	15.6	16.3	/
O=[N+]([O-])c1ccc(-[n+]2ccc3ccccc3c2)c([N+](=O)[O-])c1	-0.4	109.2*	121.1*	100.3*	-105.1	55.5*	4.9
COc1cccc(NC(=O)NNC(=O)CCc2ccc(O)c(O)c2)c1	0.1	-3.9	-2.0	-13.9	-25.9	/	/
CCCCc1nc(SCC(=O)N2CCCC2)c2c(=O)n(C)c(=O)n(C)c2n1	-1.6	3.8	-20.6	-0.5	19.0	/	/
Cc1ccc(-c2csc3ncnc(Sc4nnc(CN5CCCCCC5=O)o4)c23)cc1	0.0	-1.3	81.0*	83.4*	-44.4	100.2*	-0.7
Cc1ccc(N(C)S(=O)(=O)c2ccc(-c3cnc(C4CC4)o3)cc2)cc1	2.8	25.1	71.9	61.0*	83.9*	55.4*	78.7*
CC(=O)Nc1ccc(S(=O)(=O)N2CCCc3ccccc32)cc1	1.0	15.1	54.9	58.0*	-12.0	59.3*	50.8*
CC(C)NC(=O)c1c(O)c2ccccc2[nH]c1=O	-0.5	0.5	-5.4	83.7*	-51.3	83.3*	46.2*
N#Cc1ccc(C(=O)OCC(=O)N2CCCC2)cc1	0.6	-7.4	16.6	7.7	3.5	/	/
COCCn1c(SCC(=O)Nc2ccc(F)cc2F)nc2c([nH]c3ccccc32)c1=O	-0.3	36.9	-5.9	55.4*	10.7	53.0*	13.8
CCOc1ccc(-n2c(SCc3cc(=O)oc4cc(C)ccc34)nnc2-c2cccnc2)cc1	0.3	8.3	-2.9	8.5	19.4	/	/
O=C(Nc1nc2ccccc2[nH]1)c1ccccc1	-7.5	14.5	23.5	-65.7	54.4	/	/
SMILES	Bfl-1 A1 inh	Beta cell apopt	CSC inhib	Mdm2-MdmX inh	aSyn 5UTR inh	Mdm2 MdmX conf	Full FLuc ctr
O=C(OC1CCOC1=O)c1cc(S(=O)(=O)N2CCOCC2)c(Cl)cc1Cl (stereo not given)	0.0	-16.7	/	3.4	/	/	/
CC(C)CCNC(=O)C(c1ccncc1)N(Cc1cccs1)C(=O)Cn1nnc(-c2ccc(F)cc2)n1 (stereo not given)	0.7	32.9	-12.1	68.5*	29.0	60.1*	26.3
Cc1ccc(-n2ncc3c2CCCC3NC(=O)CCCN2CCCC2=O)cc1C (stereo not given)	0.5	-3.2	-19.5	2.6	7.7	/	/
O=C(COc1ccc(S(=O)(=O)N2CCOCC2)cc1)Nc1ccc(Cl)c(C(F)(F)F)c1	0.8	/	60.8	60.6*	26.7	42.9*	65.4*
Cc1ccc2nc(/N=C(\N)NC(=O)NC3CCCCC3)nc(C)c2c1	0.5	-0.7	63.2	65.0*	-149.4	46.4*	56.5*
Cc1cccc(CN2C(=O)c3ccccc3S(=O)(=O)c3ccc(C(=O)NCCCN4CCCC4)cc32)c1	/	/	/	24.2	-11.1	/	/
CCCC1(c2ccccc2)NC(=O)N(CC(=O)Nc2sc(-c3ccccc3)cc2C(=O)OCC)C1=O (stereo not given)	0.7	-4.2	24.9	77.1*	-7.4	55.5*	52.9*
CCOC(=O)c1cnc(-n2nc(C)cc2C)nc1NC1CCCC1	-0.4	97.4*	-6.4	76.2*	25.4	41.8*	43.2*
Cc1nnc(SCC(=O)NCCC2=CCCCC2)[nH]c1=O	-0.2	-1.7	-9.4	-14.7	/	/	/
CCOc1ccc(CCNC(=O)COC(=O)c2cccnc2SC)cc1OCC	1.3	0.0	-0.4	16.7	28.9	/	/
COc1ccccc1[C@H]1C(c2ccccc2)=NN(c2ccccc2)[C@@H]1CO	/	/	/	38.1	/	/	/
CCN1/C(=C/C=C/c2sc3ccccc3[n+]2CC)Sc2ccccc21	-1.4	100.6*	79.2*	96.1*	40.1	85.2*	17.2
Cc1ccc(NS(=O)(=O)c2ccc(-c3cnc(C4CC4)o3)cc2)cc1	0.6	19.4	65.2	53.1*	-35.2	50.6*	49.6*
Cc1cc(C)c(S(=O)(=O)N2CCCCC2CCNC(=O)C(=O)NC2CC2)c(C)c1 (stereo not given)	1.4	13.8	15.5	91.8*	-43.2	94.5*	25.4
O=C(Nc1cc([N+](=O)[O-])ccc1Cl)c1ccc2c(c1)OCO2	0.0	0.3	-2.3	74.4*	-31.5	15.8	/
COc1ccc(Nc2cc(Nc3cc(OC)c(OC)c(OC)c3)ncn2)cc1	-0.9	10.1	35.4	65.4*	19.7	23.6	/
COc1ccccc1N(Cc1ccccc1)S(=O)(=O)c1cccc(C(=O)Nc2ccccn2)c1	0.1	5.2	32.3	66.6*	28.1	60.5*	91.0*
Cc1ccc(S(=O)(=O)NCc2ccccc2)cc1C(=O)N1CCCCCCC1	-0.2	1.2	0.2	10.9	4.8	/	/

High-throughput results: PubChem, several laboratories
